Measured values: the supplement of paper PMC10849652
Of roughly 7,900 targets only a part is listed; those with a hit were picked by preference. About 0.6% of all pairs of compound and target were hits.

compound: CC(C)(C)Cn1c(N)nc2ccc(-c3[nH]c(C(C)(C)C)nc3-c3ccc(F)cc3)nc21 [ralimetinib]; assay: log2 fold change, soluble protein after heating vs DMSO (PISA); higher = thermal stabilisation; K562 cells, 10 uM, 30 min; active = over 0.2 and 3.5 SD of the protein, either way, in both replicates (recomputed)
Method in brief: (§1)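 For each measurement, 10 μM compound was applied for 30 min to K562 cells at 2×10^6 cells/mL. Aliquots were heated for 3 min across 48°C-58°C, pooled, and extracted in PBS with 0.5% NP-40 at 4°C; the supernatant after 21,000xg for 90 min was soluble protein. This was quantified by TMTpro 16plex LC-MS/MS with channel sums equalised, and thermal stability was reported relative to control samples from duplicates, on a log2 fold-change scale.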

Sequence of UniProt O60264 (O60264 whole entry, looked up): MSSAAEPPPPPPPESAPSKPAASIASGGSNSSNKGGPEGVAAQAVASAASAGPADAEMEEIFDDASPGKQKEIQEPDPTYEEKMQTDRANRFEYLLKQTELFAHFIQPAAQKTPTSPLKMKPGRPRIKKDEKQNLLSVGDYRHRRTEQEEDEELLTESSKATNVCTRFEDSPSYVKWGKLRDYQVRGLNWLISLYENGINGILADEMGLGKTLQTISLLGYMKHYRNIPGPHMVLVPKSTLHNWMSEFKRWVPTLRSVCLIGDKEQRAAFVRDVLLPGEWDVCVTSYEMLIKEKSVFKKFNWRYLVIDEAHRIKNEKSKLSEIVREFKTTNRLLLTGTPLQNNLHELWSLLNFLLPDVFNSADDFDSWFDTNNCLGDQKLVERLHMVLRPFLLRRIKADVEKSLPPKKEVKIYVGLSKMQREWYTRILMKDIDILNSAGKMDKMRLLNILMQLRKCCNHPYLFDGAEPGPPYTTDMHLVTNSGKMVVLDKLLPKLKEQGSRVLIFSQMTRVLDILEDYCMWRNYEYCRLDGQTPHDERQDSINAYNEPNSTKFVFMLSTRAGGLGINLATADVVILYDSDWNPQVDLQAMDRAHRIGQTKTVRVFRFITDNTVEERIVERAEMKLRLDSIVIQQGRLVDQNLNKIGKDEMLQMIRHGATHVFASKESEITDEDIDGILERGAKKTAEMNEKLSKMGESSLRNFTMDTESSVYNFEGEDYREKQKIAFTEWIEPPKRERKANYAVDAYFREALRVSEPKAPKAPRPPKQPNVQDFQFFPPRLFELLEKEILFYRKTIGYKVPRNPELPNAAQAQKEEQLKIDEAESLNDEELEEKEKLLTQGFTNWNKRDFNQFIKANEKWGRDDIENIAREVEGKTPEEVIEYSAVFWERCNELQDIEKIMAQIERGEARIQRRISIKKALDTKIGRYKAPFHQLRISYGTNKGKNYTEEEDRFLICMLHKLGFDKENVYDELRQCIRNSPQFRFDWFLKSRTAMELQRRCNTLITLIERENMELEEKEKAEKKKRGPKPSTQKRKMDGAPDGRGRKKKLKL
Sequence of UniProt Q8TCT7 (Q8TCT7 whole entry, looked up): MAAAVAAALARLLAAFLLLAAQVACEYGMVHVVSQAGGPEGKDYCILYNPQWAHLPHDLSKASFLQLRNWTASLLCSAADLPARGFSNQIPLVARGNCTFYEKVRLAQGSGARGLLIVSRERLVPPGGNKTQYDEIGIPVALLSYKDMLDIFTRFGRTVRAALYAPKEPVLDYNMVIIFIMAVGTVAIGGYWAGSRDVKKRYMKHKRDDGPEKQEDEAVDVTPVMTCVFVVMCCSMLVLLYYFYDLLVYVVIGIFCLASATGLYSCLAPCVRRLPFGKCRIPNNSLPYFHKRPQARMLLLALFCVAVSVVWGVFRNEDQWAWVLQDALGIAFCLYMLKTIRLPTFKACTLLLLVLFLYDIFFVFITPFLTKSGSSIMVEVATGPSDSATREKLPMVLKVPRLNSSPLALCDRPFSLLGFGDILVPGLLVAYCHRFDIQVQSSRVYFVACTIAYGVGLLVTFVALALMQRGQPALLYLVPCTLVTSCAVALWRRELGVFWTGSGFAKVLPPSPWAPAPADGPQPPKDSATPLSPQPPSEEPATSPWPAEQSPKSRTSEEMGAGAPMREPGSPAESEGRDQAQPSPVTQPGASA
Sequence of UniProt Q9Y5X1 (Q9Y5X1 whole entry, looked up): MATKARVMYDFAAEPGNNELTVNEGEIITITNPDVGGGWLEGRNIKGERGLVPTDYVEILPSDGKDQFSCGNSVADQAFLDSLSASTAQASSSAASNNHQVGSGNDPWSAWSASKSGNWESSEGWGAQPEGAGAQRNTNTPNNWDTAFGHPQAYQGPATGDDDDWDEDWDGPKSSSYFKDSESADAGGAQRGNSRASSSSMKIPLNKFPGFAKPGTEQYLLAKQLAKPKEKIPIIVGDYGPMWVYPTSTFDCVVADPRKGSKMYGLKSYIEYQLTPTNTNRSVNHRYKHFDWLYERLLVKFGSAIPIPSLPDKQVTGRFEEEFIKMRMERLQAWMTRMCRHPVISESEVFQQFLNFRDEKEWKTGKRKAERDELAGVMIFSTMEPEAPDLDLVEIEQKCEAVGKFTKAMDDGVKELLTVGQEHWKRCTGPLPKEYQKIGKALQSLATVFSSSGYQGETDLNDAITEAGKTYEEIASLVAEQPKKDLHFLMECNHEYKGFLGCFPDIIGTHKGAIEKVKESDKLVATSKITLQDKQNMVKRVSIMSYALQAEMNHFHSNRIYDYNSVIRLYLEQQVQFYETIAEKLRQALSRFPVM
Sequence of UniProt Q9Y2W1 (Q9Y2W1 whole entry, looked up): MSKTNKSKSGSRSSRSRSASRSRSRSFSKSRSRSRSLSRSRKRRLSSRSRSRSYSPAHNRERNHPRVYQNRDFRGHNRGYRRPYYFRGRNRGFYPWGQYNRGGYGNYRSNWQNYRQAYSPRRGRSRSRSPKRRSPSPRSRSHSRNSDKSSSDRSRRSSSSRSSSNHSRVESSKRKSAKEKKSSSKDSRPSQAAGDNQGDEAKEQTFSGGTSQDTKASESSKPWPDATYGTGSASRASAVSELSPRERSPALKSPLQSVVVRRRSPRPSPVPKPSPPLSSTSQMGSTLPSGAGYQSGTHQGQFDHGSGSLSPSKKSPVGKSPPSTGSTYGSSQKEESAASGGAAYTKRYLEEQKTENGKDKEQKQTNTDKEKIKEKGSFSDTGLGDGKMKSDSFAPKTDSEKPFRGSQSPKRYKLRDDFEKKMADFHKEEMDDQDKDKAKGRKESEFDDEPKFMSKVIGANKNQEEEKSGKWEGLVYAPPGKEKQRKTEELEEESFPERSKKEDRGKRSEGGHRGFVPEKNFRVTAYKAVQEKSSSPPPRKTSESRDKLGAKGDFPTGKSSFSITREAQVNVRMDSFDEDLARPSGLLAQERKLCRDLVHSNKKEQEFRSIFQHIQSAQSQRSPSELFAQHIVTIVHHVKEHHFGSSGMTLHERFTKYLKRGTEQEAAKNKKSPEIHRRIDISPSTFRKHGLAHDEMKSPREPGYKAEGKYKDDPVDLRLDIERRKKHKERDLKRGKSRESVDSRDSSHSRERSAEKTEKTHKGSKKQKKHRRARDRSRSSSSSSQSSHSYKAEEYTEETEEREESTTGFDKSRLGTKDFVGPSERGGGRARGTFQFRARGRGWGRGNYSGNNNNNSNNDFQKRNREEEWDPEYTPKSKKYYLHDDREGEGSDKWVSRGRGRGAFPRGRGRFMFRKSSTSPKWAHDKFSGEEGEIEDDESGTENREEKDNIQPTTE
Sequence of UniProt Q15833 (Q15833 whole entry, looked up): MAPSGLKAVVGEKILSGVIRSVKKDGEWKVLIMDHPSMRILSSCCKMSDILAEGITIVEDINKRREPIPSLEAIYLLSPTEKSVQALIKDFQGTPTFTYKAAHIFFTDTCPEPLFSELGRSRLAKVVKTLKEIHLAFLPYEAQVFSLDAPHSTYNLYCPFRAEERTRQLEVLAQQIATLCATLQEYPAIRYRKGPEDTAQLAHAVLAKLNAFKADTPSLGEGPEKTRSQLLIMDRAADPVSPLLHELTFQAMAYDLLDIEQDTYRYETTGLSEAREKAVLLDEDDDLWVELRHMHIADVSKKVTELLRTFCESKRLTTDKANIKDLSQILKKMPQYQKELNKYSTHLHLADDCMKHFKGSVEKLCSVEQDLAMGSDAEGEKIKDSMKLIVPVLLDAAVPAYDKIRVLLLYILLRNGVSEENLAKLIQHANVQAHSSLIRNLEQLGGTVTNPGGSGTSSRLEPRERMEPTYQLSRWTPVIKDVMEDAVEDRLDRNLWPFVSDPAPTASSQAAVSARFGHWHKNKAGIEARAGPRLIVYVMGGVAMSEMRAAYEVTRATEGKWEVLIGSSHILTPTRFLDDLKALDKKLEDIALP
Sequence of UniProt P30626 (P30626 whole entry, looked up): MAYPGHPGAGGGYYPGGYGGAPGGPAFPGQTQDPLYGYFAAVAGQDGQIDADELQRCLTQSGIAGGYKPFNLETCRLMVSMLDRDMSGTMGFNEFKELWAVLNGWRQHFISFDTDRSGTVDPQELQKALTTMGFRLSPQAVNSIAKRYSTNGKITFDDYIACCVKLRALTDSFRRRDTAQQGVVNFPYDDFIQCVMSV
Sequence of UniProt Q8WUH2 (Q8WUH2 whole entry, looked up): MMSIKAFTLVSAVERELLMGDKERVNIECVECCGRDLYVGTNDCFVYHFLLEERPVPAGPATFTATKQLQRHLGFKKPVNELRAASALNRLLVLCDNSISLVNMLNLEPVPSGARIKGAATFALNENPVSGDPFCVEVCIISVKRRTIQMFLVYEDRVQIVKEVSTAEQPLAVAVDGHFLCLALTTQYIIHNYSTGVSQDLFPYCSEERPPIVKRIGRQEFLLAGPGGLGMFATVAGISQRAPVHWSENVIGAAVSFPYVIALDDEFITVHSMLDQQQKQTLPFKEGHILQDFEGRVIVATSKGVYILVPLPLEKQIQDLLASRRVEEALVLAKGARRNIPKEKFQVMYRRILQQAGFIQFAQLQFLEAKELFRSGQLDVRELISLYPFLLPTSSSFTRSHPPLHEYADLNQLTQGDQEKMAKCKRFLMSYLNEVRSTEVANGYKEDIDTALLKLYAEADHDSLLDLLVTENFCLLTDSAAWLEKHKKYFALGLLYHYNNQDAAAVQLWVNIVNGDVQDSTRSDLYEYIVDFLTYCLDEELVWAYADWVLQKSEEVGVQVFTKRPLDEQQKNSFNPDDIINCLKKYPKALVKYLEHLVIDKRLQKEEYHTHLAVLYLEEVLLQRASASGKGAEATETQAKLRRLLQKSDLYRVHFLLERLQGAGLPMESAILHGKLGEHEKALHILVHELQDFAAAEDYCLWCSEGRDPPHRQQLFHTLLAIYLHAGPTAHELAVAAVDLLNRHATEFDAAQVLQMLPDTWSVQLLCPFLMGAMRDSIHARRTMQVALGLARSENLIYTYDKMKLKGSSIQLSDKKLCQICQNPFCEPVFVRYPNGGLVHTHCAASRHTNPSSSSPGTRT
Sequence of UniProt O60493 (O60493 whole entry, looked up): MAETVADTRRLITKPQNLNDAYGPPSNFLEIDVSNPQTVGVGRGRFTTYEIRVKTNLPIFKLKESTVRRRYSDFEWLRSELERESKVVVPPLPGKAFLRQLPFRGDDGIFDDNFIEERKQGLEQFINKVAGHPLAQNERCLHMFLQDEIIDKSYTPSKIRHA

log2 fold change, inactive:
TBC1D23 (UniProt Q9NUY8) 0.002
TFB2M (UniProt Q9H5Q4) -0.085
TGFBRAP1 (UniProt Q8WUH2) 0.33
SNX9 (UniProt Q9Y5X1) 0.005
THRAP3 (UniProt Q9Y2W1) -0.026
SRRM2 (UniProt Q9UQ35) 0.063
SSX2 (UniProt Q16385) -0.03
SMAP (UniProt O00193) 0.007
SMARCA5 (UniProt O60264) 0.033
SPAG9 (UniProt O60271) 0
SURF1 (UniProt Q15526) -0.04
TANGO6 (UniProt Q9C0B7) 0.197
SYNE1 (UniProt Q8NF91) 0.127
STAM2 (UniProt O75886) 0.034
SRSF2 (UniProt Q01130) 0.01
SMAD9 (UniProt O15198) -0.087
SPPL2B (UniProt Q8TCT7) 0.041
SUOX (UniProt P51687) 0.012
SPART (UniProt Q8N0X7) 0.02
TLK1 (UniProt Q9UKI8) 0.02
STXBP5 (UniProt Q5T5C0) 0.029
TCOF1 isoform 4 (UniProt Q13428) 0.028
TERF2IP (UniProt Q9NYB0) 0.038
TARS2 (UniProt Q9BW92) -0.029
TM9SF2 (UniProt Q99805) -0.049
TIPRL (UniProt O75663) -0.007
SREK1 isoform 2 (UniProt Q8WXA9) 0.036
SNX3 (UniProt O60493) -0.059
STXBP2 isoform 3 (UniProt Q15833) 0.172
SMPD4 isoform 4 (UniProt Q9NXE4) -0.072
TIMM13 (UniProt Q9Y5L4) -0.008
SPTBN1 (UniProt Q01082) 0.08
SUN2 (UniProt Q9UH99) 0.072
TAOK1 (UniProt Q7L7X3) 0.062
SMARCE1 (UniProt Q969G3) 0.163
SRI (UniProt P30626) -0.039
SNRPB2 (UniProt P08579) -0.015

compound: CC(C)(O)CC(=O)NCCn1ccc2ncnc(Nc3ccc(Oc4cccc(C(F)(F)F)c4)c(Cl)c3)c21; assay: as above
Method in brief: as §1

log2 fold change, inactive:
TBC1D23 (UniProt Q9NUY8) -0.098
TFB2M (UniProt Q9H5Q4) -0.136
TGFBRAP1 (UniProt Q8WUH2) -0.108
SNX9 (UniProt Q9Y5X1) 0.002
THRAP3 (UniProt Q9Y2W1) -0.032
SRRM2 (UniProt Q9UQ35) 0.01
SSX2 (UniProt Q16385) 0.022
SMAP (UniProt O00193) -0.004
SMARCA5 (UniProt O60264) -0.113
SPAG9 (UniProt O60271) -0.045
SURF1 (UniProt Q15526) 0.036
TANGO6 (UniProt Q9C0B7) -0.153
SYNE1 (UniProt Q8NF91) -0.212
STAM2 (UniProt O75886) 0.038
SRSF2 (UniProt Q01130) 0.055
SMAD9 (UniProt O15198) -0.022
SPPL2B (UniProt Q8TCT7) 0.179
SUOX (UniProt P51687) -0.022
SPART (UniProt Q8N0X7) -0.058
TLK1 (UniProt Q9UKI8) -0.032
STXBP5 (UniProt Q5T5C0) -0.038
TCOF1 isoform 4 (UniProt Q13428) 0.023
TERF2IP (UniProt Q9NYB0) 0.034
TARS2 (UniProt Q9BW92) -0.078
TM9SF2 (UniProt Q99805) 0.021
TIPRL (UniProt O75663) -0.065
SREK1 isoform 2 (UniProt Q8WXA9) 0.026
SNX3 (UniProt O60493) -0.104
STXBP2 isoform 3 (UniProt Q15833) -0.065
SMPD4 isoform 4 (UniProt Q9NXE4) -0.095
TIMM13 (UniProt Q9Y5L4) -0.145
SPTBN1 (UniProt Q01082) 0.043
SUN2 (UniProt Q9UH99) -0.119
TAOK1 (UniProt Q7L7X3) 0.009
SMARCE1 (UniProt Q969G3) -0.043
SRI (UniProt P30626) -0.108
SNRPB2 (UniProt P08579) 0.037
